Screening results (PubChem)
Sampled rows, rich in hits. Any-hit rate of the full collection: about 6.8%.
PINK1 modulator: PINK1 expression modulation; PINK1 immunofluorescence, high-content cytometry, 24 h; AID 624263; 410,000 tested, 0.2% active; Potency, µM (titrated, usually from 76.6 µM), actives largely listed as activators; active = well fitted activation curve with a large enough effect; inconclusive = small, poorly fitted or top-dose-only effect; cell line not stated here; also: nearly all actives have a fitted effect of over 65% in size
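A stable cell line was treated with compounds at 5 concentrations for 24 hours, with CCCP as control. PINK1 levels and mitochondrial localization were measured by immunofluorescence with mitochondrial, cell and nuclear markers after fixation, read by laser-scanning cytometry.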
KB-V1 MDR tox: kills drug-selected multidrug resistant KB-V1 cells. KB-V1 MDR cells viability, CellTiter-Glo, 72 h. Potency, µM (series often up to 46.1 µM), usual class: cytotoxic. 400,000 tested, 3.4% active; also: nearly all actives have a fitted effect of over 60% in size
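Cells of the MDR subline KB-V1 are plated, dosed with compound at multiple concentrations, and incubated 72 h at 37 degrees C; CellTiter-Glo is then added and luminescence read after 10 min.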
MCF10A rerep: inducers of DNA re-replication in MCF 10A breast cells. MCF 10A DNA re-replication, Hoechst nuclear intensity, 48 h. 350,000 tested, 2.9% active. Potency, µM (titrated, usually from 46.1 µM), usual class: activators; also: nearly all actives have a fitted effect of over 50% in size
PTAP TSG101 blk: blocks PTAP/TSG101 interaction to inhibit HIV-1 budding | Fluorescence polarization, FITC-PTAP peptide / Tsg101 binding | 340,000 tested, under 10 active | Potency, µM (series often up to 115 µM), usual class: inhibitors | AID 493005 | Q99816; active = well fitted inhibition curve with a large enough effect in the main read-out, with a control signal flat, not every such curve was filed as active; inconclusive = small, poorly fitted or top-dose-only effect, or effect the other way, or a change in a side signal; inactive = no such curve, though single readings can be large or run the other way
Target sequence (Q99816 whole entry, looked up): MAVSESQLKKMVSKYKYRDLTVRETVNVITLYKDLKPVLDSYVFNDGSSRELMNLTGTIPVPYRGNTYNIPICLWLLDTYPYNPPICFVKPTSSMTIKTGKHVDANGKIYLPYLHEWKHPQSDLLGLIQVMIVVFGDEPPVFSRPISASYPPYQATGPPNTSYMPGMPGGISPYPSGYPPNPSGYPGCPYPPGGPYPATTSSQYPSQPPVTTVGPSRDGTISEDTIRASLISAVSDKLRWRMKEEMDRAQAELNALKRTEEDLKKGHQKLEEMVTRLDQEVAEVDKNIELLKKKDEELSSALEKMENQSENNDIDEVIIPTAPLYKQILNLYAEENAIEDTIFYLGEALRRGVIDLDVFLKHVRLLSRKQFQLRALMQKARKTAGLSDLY
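Fluorescence anisotropy tracks displacement of a FITC-tagged PTAP peptide (50 nM) from the Tsg101 binding domain (10 uM), following a 20 min room-temperature incubation at pH 7.5.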
KB-3-1 tox: kills parental KB-3-1 adenocarcinoma cells; 400,000 tested, 1.4% active; KB-3-1 viability, CellTiter-Glo ATP luminescence, 72 h; AID 1347075; Potency, µM (series often up to 46.1 µM), usual class: cytotoxic; also: nearly all actives have a fitted effect of over 60% in size
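KB-3-1 cells, DMEM (no phenol red) + 10% FBS; compound by pin transfer, 72 h, 37 °C. Readout: CellTiter-Glo luminescence after 10 min. Data normalized, curve-fitted.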
SW480 rereplic: DNA re-replication induction in SW480 cells; SW480 DNA re-replication, Hoechst DNA content imaging, 48 h; Potency, µM (top dose mostly 46.1 µM), usual class: activators; 340,000 tested, 1.8% active; also: nearly all actives have a fitted effect of over 55% in size
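First, 250 cells per well were seeded. Next, compound or vehicle (23 nL) was pinned in, plates sat 48 hr at 37 C. Finally Hoechst was added for 40 min before fluorescence scanning.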
A number is an active result; i = inactive; ? = inconclusive; nt = no result given; [ ] = remark or other dose. Unless noted, calls follow the shape of the dose curve; as a rule, active = well fitted curve in the direction sought with a large enough effect; inconclusive = small, poorly fitted or top-dose-only effect, or another doubt; inactive = no such curve, though single readings can be large; an effect the other way counts as inactive or inconclusive.

SMILES	PINK1 modulator	KB-V1 MDR tox	MCF10A rerep	PTAP TSG101 blk	KB-3-1 tox	SW480 rereplic
COc1ccc([N+](=O)[O-])cc1CN1CCN(c2ncc(Cc3ccccc3)cn2)CC1	nt	7.3µM	nt	nt	?	nt
CCOc1ccc(OCC(=O)c2c(O)c3ccccc3oc2=O)cc1	i	?	?	i	i	i
NC1=NN=C(N2N=C(c3ccccc3)CC2(O)C(F)(F)F)n2ncnc2C1 (stereo not given)	i	i	i	i	i	i
Cc1cccc(C)c1OCC(O)CN1CCN(c2ccccn2)CC1 (stereo not given)	i	i	i	i	i	i
CCOc1ccc(Nc2nc(NCCN3CCOCC3)nc(OC)n2)cc1	i	18.4µM	i	i	i	i
CCc1cc2cc(C)cc(C)c2nc1SCC(=O)N1CCN(C(=O)c2ccco2)CC1	i	23µM	?	i	?	i
CN(C)CCCNc1c2ccccc2nc2ccccc12	i	11.6µM	?	i	1.64µM	?
CCOc1ccc(CC(=O)Nc2c(C(=O)c3ccccc3)oc3ccc(OC)cc23)cc1OCC	i	i	nt	nt	i	nt
C#CCNC(=O)C1=C[C@H](c2ccc(C(F)(F)F)cc2)C[C@H](OCc2ccc(CO)cc2)O1	i	i	4.1µM	i	i	?
Cc1ccc(S(=O)(=O)N2CCCCC2CCNC(=O)C(=O)NCCc2ccco2)cc1 (stereo not given)	?	6.51µM	3.66µM	i	5.17µM	6.51µM
N=c1c(C(=O)NC2CCCC2)cc2c(=O)n3ccccc3nc2n1C1CCCC1	nt	?	i	i	?	16µM
Cc1cccc(Cc2c(C)nc3nc(SCC(=O)NCc4ccccc4)nn3c2C)c1	i	i	nt	nt	15µM	nt
COC(=O)NC(NC(=S)Nc1cccc(C)c1)C(Cl)(Cl)Cl (stereo not given)	i	i	i	i	i	i
O=C(Nc1sc2c(c1C(=O)NCc1ccccc1)CCCC2)c1cc(=O)c2ccccc2o1	i	i	nt	nt	i	nt
CCN(C(=O)Cn1nc(Cc2cccnc2)c2ccccc2c1=O)c1cc(C)ccc1C	i	nt	nt	nt	nt	nt
O=C(NCC1Cc2cccc(-c3ncccn3)c2O1)C1CCCO1 (stereo not given)	i	nt	nt	nt	nt	nt
CCOc1ccc(Br)cc1S(=O)(=O)Nc1cccc(S(=O)(=O)N(C)c2ccccc2)c1	i	4.11µM	?	i	?	i
CC1=C(c2ccccc2)CCC1=O	i	?	i	i	i	i
CCCc1cc(=O)[nH]c(SCC(=O)c2c(N)n(C3CC3)c(=O)[nH]c2=O)n1	i	i	?	i	16µM	i
COc1ccccc1NC(=O)COc1ccc(/C=N/NC(=O)CSCc2cc(C)cc(C)c2)cc1	i	i	18µM	i	i	i
Cc1ccc(N/N=C/c2cccnc2)cc1	i	21µM	?	i	?	i
COc1ccc2nc(C)cc(SCC(=O)N/N=C/c3ccccc3)c2c1	i	i	i	i	i	i
CCCCn1c(NCc2ccccn2)nc2ccccc21	i	13µM	i	i	i	i
COCCN1C(=O)c2ccc(C(=O)Nc3nccs3)cc2C1=O	i	i	?	i	i	1.2µM
CC(=O)Nc1cccc(NC(=O)c2ccccc2OCc2c(C)noc2C)c1	i	i	i	i	i	i
SMILES	PINK1 modulator	KB-V1 MDR tox	MCF10A rerep	PTAP TSG101 blk	KB-3-1 tox	SW480 rereplic
CCOC(=O)c1c(C)[nH]c(C(=O)OC(C)C(=O)NCc2ccccc2)c1C (stereo not given)	?	?	i	i	i	i
CCN(CC)c1ccc(/C=N/NC(=O)Cc2cccs2)c(O)c1	i	?	?	i	?	?
Cc1ccc(CN=C(N)Nc2nc(C)cc(C)n2)cc1	i	i	?	i	2.59µM	14.6µM
COc1cc(/C=C2\C(=N)N3N=C(S(C)(=O)=O)SC3=NC2=O)cc(OC)c1OCCOc1ccccc1C	i	i	i	i	i	i
CCOC(=O)c1c(C)[nH]c(C(=O)OCC(=O)NC(C)(C)C)c1C	i	?	?	i	i	i
O=C(N/C(=C/c1ccco1)C(=O)N1CCCCCC1)c1cccs1	i	21µM	i	i	i	i
COc1ccc(S(=O)(=O)N(CC(=O)N2CCOCC2)Cc2ccccc2)cc1C	i	2.91µM	i	i	i	i
O=C(c1ccc(CS(=O)c2ccccc2Cl)o1)N1CCOCC1 (stereo not given)	i	i	i	i	i	i
Cc1ccc(C)c(CSCc2nc3ccccc3[nH]2)c1	i	i	18µM	i	i	i
O=S(=O)(c1ccc(S(=O)(=O)N2CCC3(CC2)OCCO3)cc1)N1CCCC1	i	i	i	i	i	i
CC1CC(C)CN(Cc2nc(N)nc(Nc3ccccc3)n2)C1 (stereo not given)	i	i	?	i	i	i
O=C(N/N=C/c1cc([N+](=O)[O-])ccc1O)c1cccc2cc[nH]c12	?	i	?	i	?	7.3µM
CC(=O)NC(Cc1ccc([N+](=O)[O-])cc1)C(=O)NCC(N)C(=O)c1ccccc1 (stereo not given)	i	nt	nt	nt	nt	nt
Cc1nn(C(=O)c2cccc(F)c2)c(C)c1S(=O)(=O)N1CCCCCC1	i	i	nt	nt	i	nt
N#CCC(=O)Nc1sc2c(c1C(N)=O)CCCC2	i	i	23µM	i	i	i
O=C1C=C(Nc2ccc(Cl)cc2)C(=O)N1c1ccc(Cl)cc1	35µM	i	i	i	i	i
Cc1ccc(S(=O)(=O)c2ncccc2[N+](=O)[O-])cc1	i	?	5.8µM	i	?	12µM
CCC(C)(C)C1CCC(NC(=O)c2ccc(S(=O)(=O)N3CCOCC3)cc2)CC1 (stereo not given)	i	i	6.5µM	i	?	i
C=CCn1c(CCNC(=O)c2cccs2)nnc1SCC(=O)c1ccc(Br)cc1	i	21µM	i	i	i	?
OC(CN1CCN(Cc2ccccc2)CC1)c1ccc(F)cc1 (stereo not given)	i	i	i	i	i	i
O=C(CN(Cc1ccccc1)S(=O)(=O)c1ccc2c(c1)OCCO2)N/N=C/c1ccc(F)cc1	i	i	i	i	i	i
O=C(O)c1cccc(N2C(=O)c3cccc4cccc(c34)C2=O)c1	i	i	?	i	i	i
Cc1ccc(C(C)n2cc(C(=O)NCc3cccnc3)nn2)cc1 (stereo not given)	i	15µM	i	i	i	i
